Assay results as given in PubChem BioAssay (Tox21).
Inconclusive results are not listed. The source made the active and inactive calls. Unless noted, calls follow the shape of the full dose curve.

What was measured:
[1] = Nuclear factor erythroid 2-related factor 2/antioxidant responsive element (Nrf2/ARE) small molecule agonists: qHTS cell viability counter screen in human keratinocytes (AID 1919968; active = well fitted curve in the direction sought with a large enough effect in the repeat runs; an effect the other way counts as inactive or inconclusive; also: nearly all actives have a fitted effect of over 55% in size)
Summary of the method: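 Stably transfected HaCaT (KeratinoSens), 1,500/well. Test agents in DMSO were applied for 23 h, 37 C/5% CO2. CellTiter-Fluor was incubated 1 h before the fluorescence read.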

[2] = Nuclear factor erythroid 2-related factor 2/antioxidant responsive element (Nrf2/ARE) small molecule agonists: luciferase reporter gene qHTS assay in human keratinocytes (AID 1919969); also: nearly all actives have a fitted effect of over 35% in size
[3] = target: Gonadotropin-releasing hormone receptor (Homo sapiens) (UniProt P30968); test: Human gonadotropin-releasing hormone receptor (GnRHR) small molecule agonists, calcium flux assay in GnRHR-HEK293 cells (AID 1920063); also: nearly all actives have a fitted effect of over 35% in size
Summary of the method: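 Stable human GnRHR HEK293 line. 18 h plating, then calcium dye for 1 h at 37 C. Agonist-mode compound addition from DMSO stocks; fluorescence monitored 3 min.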

[4] = target: KiSS-1 receptor (Homo sapiens) (UniProt Q969F8); test: Human kisspeptin (KISS1R) small molecule agonists, calcium flux assay in KISS1R-HEK293 cells (AID 1920064; active = well fitted curve in the direction sought with a large enough effect in the repeat runs; an effect the other way counts as inactive or inconclusive)
Summary of the method: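 After overnight (18 h) culture at 37 C/5% CO2, human KISS1R-HEK293 cells received calcium dye for 1 h, then test compound; emission at 540 nm (excitation 480 nm) was tracked for 3 min.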

[5] = G protein-coupled receptor (GPCR) small molecule agonists, calcium flux assay: HEK293 wild type cell line counter screen (AID 1920065)
Summary of the method: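 Following 18 h incubation at 37 C/5% CO2, plates got calcium dye for 1 h; compounds, ATP or DMSO were then pinned in and fluorescence followed kinetically (480/540 nm).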

[6] = p53 small molecule agonists, cell-based qHTS assay with human liver microsomes (AID 1963577);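 also: p53 response element beta-lactamase reporter cells with liver microsomes plus NADPH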
Summary of the method: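 Steps: plate p53RE-bla cells, incubate 5 h at 37 C; add compound in DMSO; add microsomes (0.5 mg/mL final) and NADPH (0.5 mg/mL final); incubate 16 h at 37 C; add LiveBLAzer, 2 h RT; read fluorescence.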

[7] = p53 small molecule agonists, cell-based qHTS assay with rat liver microsomes (AID 1963578)
Summary of the method: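 Metabolic activation is supplied by rat liver microsomes with NADPH (each 0.5 mg/mL final). p53RE-bla cells incubate with compound 16 h at 37 C; reporter activity is measured by LiveBLAzer fluorescence.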

[8] = p53 small molecule agonists, cell-based qHTS assay with human liver microsomes: qHTS cell viability counter screen (AID 1963579); also: nearly all actives have a fitted effect of over 45% in size
Summary of the method: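 After the 460/530 nm beta-lactamase read, CellTiter-Glo was added to the same wells and luminescence measured after 30 min at room temperature, giving viability of p53RE-bla cells treated 16 h with compounds plus microsomes and NADPH.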

[9] = p53 small molecule agonists, cell-based qHTS assay with rat liver microsomes: qHTS cell viability counter screen (AID 1963580); also: nearly all actives have a fitted effect of over 45% in size
Summary of the method: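 Luminescent ATP readout (CellTiter-Glo, 30 min at room temperature) reports viability of p53RE-bla HCT-116 cells after 16 h at 37 C with test compounds under metabolic activation by rat liver microsomes and NADPH at 0.5 mg/mL final each.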

[10] = p53 small molecule agonists, cell-based qHTS assay: qHTS cell viability counter screen (AID 1963581); also: nearly all actives have a fitted effect of over 45% in size
Summary of the method: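 qHTS counter screen: 16 h compound exposure at 37 C of p53RE-bla HCT-116 cells (4,000 per well, seeded 5 h prior), cell viability by ATP luminescence.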

[11] = p53 small molecule agonists, cell-based qHTS assay (AID 1963582; active = well fitted activation curve with a large enough effect in the signal ratio in the repeat runs, not every such curve was filed as active; the % refers to the signal ratio)
Summary of the method: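 Measured: fluorescence from cleaved LiveBLAzer substrate. System: p53RE-bla cells, 16 h compound treatment at 37 C, 2 h substrate step at room temperature.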

[12] = target: 5-hydroxytryptamine receptor 2A (Homo sapiens) (UniProt P28223); test: 5-hydroxytryptamine receptor 2A (HTR2A) small molecule agonists, cell-based qHTS assay (AID 1963587); also: nearly all actives have a fitted effect of over 30% in size
Summary of the method: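 HTR2A-CHO cells, plated 18 h at 37 C/5% CO2, dye-loaded 1 h at 37 C; compounds in DMSO added by pin tool (agonist mode). Intracellular calcium flux read as kinetic fluorescence on FDSS over 2 min at 1 s intervals.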

[13] = target: Muscarinic acetylcholine receptor M1 (Homo sapiens) (UniProt P11229); test: Cholinergic receptor muscarinic 1 (CHRM1) small molecule antagonists, cell-based qHTS assay (AID 1963588); also: nearly all actives have a fitted effect of over 40% in size
Summary of the method: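 Compounds were tested at 15 concentrations in three independent runs. Dye-loaded CHRM1-CHO cells were exposed 5 min at room temperature before stimulation by acetylcholine added at 50nM. Intracellular calcium was read kinetically on FDSS for 3 min.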

[14] = target: Muscarinic acetylcholine receptor M1 (Homo sapiens) (UniProt P11229); test: Cholinergic receptor muscarinic 1 (CHRM1) small molecule agonists, cell-based qHTS assay (AID 1963589); also: nearly all actives have a fitted effect of over 35% in size
Summary of the method: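 Kinetic fluorescence (1 s intervals) of calcium-sensitive dye in human M1 CHO cells after compound addition; cells pre-incubated 18 h at 37 C/5% CO2 and dye-loaded 1 h.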

[15] = cAMP Responsive Elements (CRE) small molecule agonists, cell-based qHTS assay (AID 1963590)
Summary of the method: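 Test agents in DMSO were incubated 3 h at 37 C/5% CO2 with CRE-bla HEK 293T cells seeded 18 h earlier; LiveBLAzer B/G FRET substrate was added and read after 2 h at room temperature.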

[16] = cAMP Responsive Elements (CRE) small molecule antagonists, cell-based qHTS assay (AID 1963591; active = well fitted inhibition curve with a large enough effect in the signal ratio in the repeat runs, not every such curve was filed as active; the % refers to the signal ratio)
Summary of the method: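 Reporter line CRE-bla HEK 293T in dialyzed-FBS DMEM; cells preincubated 18 h, treated 3 h with compound plus NKH477 (0.25 uM final); LiveBLAzer FRET, 2 h RT.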

[17] = target: Beta-2 adrenergic receptor (Homo sapiens) (UniProt P07550); test: Adrenergic beta2 receptor (ADRB2) small molecule antagonists, cell-based qHTS assay (AID 1963592); also: series mostly up to about 92 µM; nearly all actives have a fitted effect of over 50% in size
Summary of the method: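 Assay format: CHO-ADRB2 cells, 18-20hr seeding at 37C/5% CO2, then compound plus 1nM isoproterenol agonist mix for 0.5hr RT. Homogeneous time-resolved fluorescence cAMP detection after 1hr, expressed as 665/615 nm ratio.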

[18] = target: D(2) dopamine receptor (Homo sapiens) (UniProt P14416); test: Dopamine D2 receptor (DRD2) small molecule agonists, cell-based qHTS assay (AID 1963594); also: nearly all actives have a fitted effect of over 35% in size
Summary of the method: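 HEK293 cells stably expressing DRD2 were cultured 24 h at 37 C, then given Ro20-1724 (0.1 mM final) and compounds for 10 min at room temperature. NKH477 (200nM) was then added for 30 min. cAMP was read by HTRF.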

[19] = target: D(2) dopamine receptor (Homo sapiens) (UniProt P14416); test: Dopamine D2 receptor (DRD2) small molecule antagonists, cell-based qHTS assay (AID 1963595; active = well fitted inhibition curve with a large enough effect in the signal ratio in the repeat runs, with a control signal flat; the % refers to the signal ratio)
Summary of the method: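 In this cell-based antagonist screen, compounds act for 10 min at room temperature before a 30 min challenge with 12 nM quinpirole and 200 nM NKH477. cAMP is quantified by HTRF competition in DRD2-HEK293 cells containing 0.1 mM Ro20-1724.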

[20] = target: 5-hydroxytryptamine receptor 2A (Homo sapiens) (UniProt P28223); test: 5-hydroxytryptamine receptor 2A (HTR2A) small molecule antagonists, cell-based qHTS assay (AID 1963586); also: nearly all actives have a fitted effect of over 45% in size
Summary of the method: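 CHO cells stably expressing human HTR2A were plated for 18 h at 37 C, then loaded with calcium dye for 1 h. Compounds were preincubated 5 min at room temperature before DOI (4 nM solution) was added. Kinetic fluorescence was read for 3 min.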

Measured: Potency

5-hydroxytryptamine receptor 2A (Homo sapiens), sequence (P28223 whole entry, looked up): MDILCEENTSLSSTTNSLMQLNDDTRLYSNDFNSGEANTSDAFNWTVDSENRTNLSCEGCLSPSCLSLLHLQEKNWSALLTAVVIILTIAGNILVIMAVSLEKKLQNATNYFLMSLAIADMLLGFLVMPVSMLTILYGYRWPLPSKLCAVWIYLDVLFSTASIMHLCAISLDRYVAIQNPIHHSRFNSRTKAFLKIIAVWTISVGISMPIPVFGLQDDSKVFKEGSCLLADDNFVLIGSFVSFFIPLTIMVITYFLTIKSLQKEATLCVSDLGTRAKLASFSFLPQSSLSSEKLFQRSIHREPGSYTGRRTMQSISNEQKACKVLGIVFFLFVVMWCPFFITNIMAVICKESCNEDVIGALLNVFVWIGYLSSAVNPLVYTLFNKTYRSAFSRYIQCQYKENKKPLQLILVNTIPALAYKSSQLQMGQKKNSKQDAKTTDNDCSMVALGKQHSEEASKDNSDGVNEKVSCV
Muscarinic acetylcholine receptor M1 (Homo sapiens), sequence (P11229 whole entry, looked up): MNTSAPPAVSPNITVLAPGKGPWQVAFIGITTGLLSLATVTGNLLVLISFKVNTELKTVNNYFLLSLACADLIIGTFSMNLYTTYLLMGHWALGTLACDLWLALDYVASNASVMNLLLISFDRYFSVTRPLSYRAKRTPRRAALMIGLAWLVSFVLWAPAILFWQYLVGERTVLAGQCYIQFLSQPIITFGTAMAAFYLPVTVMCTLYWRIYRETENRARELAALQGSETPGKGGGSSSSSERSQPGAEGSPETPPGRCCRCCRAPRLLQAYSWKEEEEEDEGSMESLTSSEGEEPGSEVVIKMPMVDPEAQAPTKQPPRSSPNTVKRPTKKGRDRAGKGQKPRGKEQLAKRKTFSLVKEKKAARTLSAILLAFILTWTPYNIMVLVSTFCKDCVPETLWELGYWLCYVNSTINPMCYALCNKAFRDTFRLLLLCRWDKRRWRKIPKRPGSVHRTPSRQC
Gonadotropin-releasing hormone receptor (Homo sapiens), sequence (P30968 whole entry, looked up): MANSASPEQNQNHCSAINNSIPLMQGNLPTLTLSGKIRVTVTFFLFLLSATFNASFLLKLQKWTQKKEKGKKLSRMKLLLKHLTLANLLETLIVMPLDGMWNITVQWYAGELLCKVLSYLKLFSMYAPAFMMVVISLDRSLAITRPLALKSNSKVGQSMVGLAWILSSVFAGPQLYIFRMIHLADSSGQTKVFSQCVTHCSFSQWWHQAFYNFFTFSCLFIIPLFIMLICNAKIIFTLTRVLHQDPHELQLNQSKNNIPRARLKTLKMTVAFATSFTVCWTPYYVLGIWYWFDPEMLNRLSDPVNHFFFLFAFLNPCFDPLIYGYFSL
D(2) dopamine receptor (Homo sapiens), sequence (P14416 whole entry, looked up): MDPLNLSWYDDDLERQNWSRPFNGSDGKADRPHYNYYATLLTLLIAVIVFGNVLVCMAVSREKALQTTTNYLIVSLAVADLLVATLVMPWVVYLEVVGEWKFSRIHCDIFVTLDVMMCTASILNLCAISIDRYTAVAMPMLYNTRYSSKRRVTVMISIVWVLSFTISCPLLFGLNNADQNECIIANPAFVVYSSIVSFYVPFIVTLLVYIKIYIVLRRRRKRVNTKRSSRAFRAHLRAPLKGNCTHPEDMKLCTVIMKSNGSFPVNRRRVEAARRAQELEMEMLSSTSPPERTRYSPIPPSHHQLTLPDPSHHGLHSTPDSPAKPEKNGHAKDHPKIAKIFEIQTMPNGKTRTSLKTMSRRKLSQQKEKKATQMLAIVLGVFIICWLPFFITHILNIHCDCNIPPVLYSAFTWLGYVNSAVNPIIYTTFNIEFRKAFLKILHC
KiSS-1 receptor (Homo sapiens), sequence (Q969F8 whole entry, looked up): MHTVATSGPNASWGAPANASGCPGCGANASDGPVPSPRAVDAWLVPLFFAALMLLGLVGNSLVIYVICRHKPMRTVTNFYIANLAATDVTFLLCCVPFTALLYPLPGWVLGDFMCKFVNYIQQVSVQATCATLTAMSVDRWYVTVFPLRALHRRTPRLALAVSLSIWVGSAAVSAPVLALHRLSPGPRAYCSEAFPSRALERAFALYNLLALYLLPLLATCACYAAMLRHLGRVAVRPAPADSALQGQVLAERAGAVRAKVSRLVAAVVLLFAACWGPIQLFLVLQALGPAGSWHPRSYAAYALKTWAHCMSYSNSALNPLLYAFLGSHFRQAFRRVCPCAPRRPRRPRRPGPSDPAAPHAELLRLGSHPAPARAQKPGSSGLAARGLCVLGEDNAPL
Beta-2 adrenergic receptor (Homo sapiens), sequence (P07550 whole entry, looked up): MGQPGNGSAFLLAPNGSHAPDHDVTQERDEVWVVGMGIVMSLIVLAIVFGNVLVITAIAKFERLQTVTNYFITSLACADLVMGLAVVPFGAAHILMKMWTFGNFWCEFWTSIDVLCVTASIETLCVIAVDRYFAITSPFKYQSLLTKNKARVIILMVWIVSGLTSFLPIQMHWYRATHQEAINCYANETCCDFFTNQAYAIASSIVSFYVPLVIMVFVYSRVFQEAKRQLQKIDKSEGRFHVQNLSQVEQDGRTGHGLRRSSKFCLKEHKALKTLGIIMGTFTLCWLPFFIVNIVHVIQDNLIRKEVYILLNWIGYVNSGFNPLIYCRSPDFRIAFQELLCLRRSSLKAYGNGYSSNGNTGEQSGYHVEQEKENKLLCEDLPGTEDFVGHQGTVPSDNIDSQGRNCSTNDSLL

C1=C\CC/C=C\CC/1
not listed: [20]
inactive: all other assays above

CCC=CC#N
not listed: [12] | [13] | [16] | [17] | [18]
inactive: all other assays above

CC(C)C(=O)OCc1cccc(OC(=O)[C@@H]2N3C(=O)[C@@H](NC(=O)Cc4ccccc4)[C@H]3SC2(C)C)c1
not listed: [20]
inactive: all other assays above
